Data taken from PubChem BioAssay (NCATS).
Inconclusive results are not listed. Activity calls are given as the source filed them. Calls follow the shape of the dose curve; as a rule, active = well fitted cell-killing curve with a large enough effect; inconclusive = small, poorly fitted or top-dose-only effect, or effect the other way; inactive = no such curve, though single readings can be large or run the other way.

assay: Quantitative High-Throughput drug screen in 47 multiple myeloma cell lines against the NCATS MIPE library collection: KMS12BM_JCRB cell viability assay (AID 1918971); details: KMS12BM myeloma viability, CellTiter-Glo ATP, 48 h; series mostly up to 45.8 µM; also: nearly all actives have a fitted effect of over 35% in size
How it was run: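 qHTS of the MIPE 4.0 collection: 500 myeloma cells/well, 48 h drug exposure at 37C in 5% CO2, then CellTiter-Glo for 5 min at room temperature before luminescence reading.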
Potency is read from the fitted curve at half-maximal effect.

Row | Compound | Potency
1 | COc1ccc(Cc2nccc3cc(OC)c(OC)cc23)cc1OC | 16.6 µM (active)
2 | CCS(=O)(=O)N1CC(CC#N)(n2cc(-c3ncnc4[nH]ccc34)cn2)C1 | 18.7 µM (active)
3 | CN1[C@@H]2CCC[C@@H]1CC(NC(=O)c1nn(C)c3ccccc13)C2 (stereo partly drawn) | inactive
4 | O=C1C(Cl)=C(NCCN2CCOCC2)C(=O)c2ncccc21 | 2.96 µM (active)

assay: Quantitative High-Throughput drug screen in 47 multiple myeloma cell lines against the NCATS MIPE library collection: KMS12PE_JCRB cell viability assay (AID 1918972); details: KMS12PE myeloma viability, CellTiter-Glo ATP, 48 h; series mostly up to 45.8 µM; also: nearly all actives have a fitted effect of over 30% in size
How it was run: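 Relative luminescence from CellTiter-Glo served as the viability signal, referenced to DMSO-treated (100%) and cell-free medium (0%) controls. Treatment lasted 48 hours at 37C with 500 cells per well.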

Row | Compound | Potency
5 | CN[C@@H](C)C(=O)N[C@H]1CN(C(=O)CC(C)C)CC[C@H]2CC[C@@H](C(=O)NC(c3ccccc3)c3ccccc3)N2C1=O | 3.72 µM (active)
6 | CC(C)(C(=O)NCC(F)(F)C(F)(F)F)C(=O)N[C@@H]1C(=O)Nc2ccccc2-c2ccccc21 | 16.6 µM (active)
7 | O=C(CCCCCCC(=O)Nc1ccccc1)NO | 1.66 µM (active)
8 | CC(=NNC(=S)N1CCC1)c1ccccn1 | 0.001 µM (active)
9 | COc1ccc(C2CC(c3ccccc3)=NN2c2ccc(S(N)(=O)=O)cc2)cc1 (stereo not drawn) | 11.8 µM (active)
10 | COCCCCC(=NOCCN)c1ccc(C(F)(F)F)cc1 | inactive
11 | COC(=O)N[C@H](C(=O)N1CCC[C@@H]1c1ncc(-c2ccc(-c3ccc(-c4cnc([C@@H]5CCCN5C(=O)[C@@H](NC(=O)OC)C(C)C)[nH]4)cc3)cc2)[nH]1)C(C)C | 16.6 µM (active)
12 | CCCCCCCCCCCC1=C(O)C(=O)C=C(O)C1=O | 1.18 µM (active)
13 | CN1[C@@H]2CCC[C@@H]1CC(NC(=O)c1nn(C)c3ccccc13)C2 (stereo partly drawn) | inactive
